For test [1], the target named is Lysosomal acid glucosylceramidase (Homo sapiens) (UniProt P04062). The test is described as follows: Glucocerebrosidase-p2 (AID 348; in the data active = potency below about 10 µM; note: potency is the fitted concentration of half-maximal effect). The note with it: purified GBA, blue fluorogenic substrate, 40 min. The essentials: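 Compounds titrated from 0.6 nM upwards against 0.2 nM enzyme in pH 5.9 citric acid/KH2PO4, taurocholate, tween-20; blue fluorogenic substrate 80 uM, 40 min room temperature, stopped and read Ex 365/Em 440 for AC50.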

Test [2] in a line: AP1 Signaling Pathway (AID 357).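 Note: ME-180 reporter cells stimulated with EGF at its EC50 level; % is set by controls: 0 for no effect and ±100 for the full control effect.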 The conditions noted are these: ME-180 AP-1-bla reporter, EGF-induced, beta-lactamase ratio, 5 h; at 7.69 µM (top of the series) unless noted. The essentials: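 First, ME-180 AP-1-bla cells were cultured overnight at 37 °C in low-serum Opti-MEM. Next, titrated compounds with EC50 EGF were incubated 5 hours. Finally, CCF4 was added for 2.5 hours and the 460/530 nm ratio recorded.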

The target of test [3] is Cytochrome P450 1A2 (Homo sapiens) (UniProt P05177). The test is described as follows: p450-cyp1a2 (AID 410; calls by dose curve; note: potency is the fitted concentration of half-maximal effect). The conditions noted are these: recombinant CYP1A2, luciferin-ME demethylation, luminescence; series mostly up to 11.4 µM. A digest of the protocol: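 Inhibition was calculated relative to 57 uM furafylline (full inhibition). The reaction used human CYP1A2 at 20nM with Luciferin-ME at its Km, 100uM, driven by an NADPH-regenerating system for 60 min at room temperature.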

A short description of test [4]: NFAT Signaling Pathway (AID 444).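 Note: carbachol stimulus at about its EC50 of 1 µM final; % is set by controls: 0 for no effect and ±100 for the full control effect.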 The note with it: Jurkat NFAT-bla M1, carbachol, beta-lactamase ratio, 5 h; at 7.69 µM (top of the series) unless noted. The essentials: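 Read-out: CCF4 FRET ratio (460 nm/530 nm) after 1 h RT dye loading, used for %activity and AC50 from titration series. Cells: Jurkat NFAT-β-lactamase/M1 line, treated with compound plus 1 uM carbachol for 5 h, 37 °C.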

A short description of test [5]: Stat Signaling Pathway (AID 446).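 Note: ME-180 cervical cancer cells given 40 pM IL-6 alongside compound; SIE-controlled beta-lactamase reporter measured as 460/530 nm FRET emission ratio; % is set by controls: 0 for no effect and ±100 for the full control effect.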 The conditions noted are these: ME-180 (cervical carcinoma) SIE beta-lactamase reporter, IL-6 stimulated, 5 h; at 7.69 µM (top of the series) unless noted. A digest of the protocol:
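ME-180 cells carrying a SIE-driven beta-lactamase reporter are stimulated with 40 pM IL-6 for 5 h at 37C in the presence of compound. The 460/530 nm FRET substrate ratio is read after 2.5 h at RT. Data are normalised to 300 pM IL-6 and to 125 nM JAK inhibitor controls.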

Test [6] concerns the target Glucocorticoid receptor (Homo sapiens) (UniProt P04150). Nature of the test: GR-GFP Redistribution (AID 450;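 active = compounds whose dose series gives a full or clear partial fitted curve of increased nuclear translocation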; note: potency is the fitted concentration of half-maximal effect). The note with it: U2OS GR-GFP nuclear translocation, laser cytometry, 2 h.
Test [7] has the same target. Nature of the test: GR-EFC Redistribution (AID 451; calls by dose curve; note: potency is the fitted concentration of half-maximal effect). The note with it: CHO-K1 GR-EFC translocation, beta-gal luminescence, 2 h. The essentials:
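Translocation of GR-ED fusion to nuclear EA restores b-gal, read by luminescence after 1 h room-temperature detection. Engineered CHO-K1 biosensor cells, 1,000/well, exposed 2 h at 37 C to titrations up to 46 uM final.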

Test [8] deals with Mitogen-activated protein kinase 10 (Mus musculus) (UniProt Q61831). Nature of the test: JNK3 AlphaScreen Assay (AID 530).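 Note: kinase came from lysate of stimulated human HepG2 cells; signal reports phosphorylation of biotinylated GST-cJun 1-79 at Ser73 with 10 µM ATP; % is set by controls: 0 for no effect and ±100 for the full control effect.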 The note with it: JNK3 lysate, c-Jun phosphorylation; series mostly up to 57.1 µM. A digest of the protocol: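 Room-temperature AlphaScreen kinase assay; pre-activated HepG2 lysate as JNK3 source, biotin-GST-cJun(1-79) substrate, 10 uM ATP, compound 15 min preincubation.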
A general note: In Alpha technology, singlet oxygen from a donor bead excites a nearby acceptor bead.

Test [9] deals with 3',5'-cyclic-AMP phosphodiesterase 4B (Homo sapiens) (UniProt Q07343). Nature of the test: qHTS Assay for Inhibitors of PDE-IV (AID 607; active = well fitted activation curve with a large enough effect in the main read-out, with a control signal flat, not every such curve was filed as active; note: % of control where 0% means no effect). The conditions noted are these: HEK293 ACTOne CNG channel cells, membrane potential fluorescence; series mostly up to 22.9 µM. A digest of the protocol: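 HEK293 ACTOne cells with CNG channel (1000/well), endogenous PDE4; membrane potential dye, compounds up to 22.9 uM final. Fluorescence Ex 535/Em 590; RO 20-1724 (100 uM final) as reference.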

Test [10] addresses Cytochrome P450 2C9 (Homo sapiens) (UniProt P11712). Nature of the test: qHTS Assay for Inhibitors and Substrates of Cytochrome P450 2C9 (AID 883; active = well fitted curve in the direction sought with a large enough effect; an effect the other way counts as inactive or inconclusive; note: % is set by controls: 0 for no effect and ±100 for the full control effect; nearly all actives have a fitted effect of over 60% in size). The conditions noted are these: recombinant CYP2C9, luciferin-H luminescence, 60 min; series mostly up to 57.1 µM. The essentials: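 Inhibition of CYP2C9 is scored as loss of luminescence, with 57uM sulphaphenazole defining 100% inhibition. Substrate Luciferin-H is used at 100uM, equal to its KM; enzyme at 10nM in 25mM KPO4, 60 min at 37C with NADPH regeneration.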

Test [11] addresses Cytochrome P450 3A4 (Homo sapiens) (UniProt P08684). The test is described as follows: qHTS Assay for Inhibitors and Substrates of Cytochrome P450 3A4 (AID 884; active = well fitted curve in the direction sought with a large enough effect; an effect the other way counts as inactive or inconclusive; note: nearly all actives have a fitted effect of over 50% in size; note: potency is the fitted concentration of half-maximal effect). The conditions noted are these: recombinant CYP3A4, Luciferin-PPXE luminescence; series mostly up to 57.1 µM. The essentials: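 20 nM human CYP3A4 with 25 uM Luciferin-PPXE (at KM) in 200 mM KPO4, preincubated 10 min with compound; NADPH regeneration started a 60 min RT reaction. Luciferin detected by luminescence, normalized to 57 uM ketoconazole as full inhibition.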

Test [12] deals with Cytochrome P450 2C19 (Homo sapiens) (UniProt P33261). Nature of the test: qHTS Assay for Inhibitors and Substrates of Cytochrome P450 2C19 (AID 899; active = well fitted curve in the direction sought with a large enough effect; an effect the other way counts as inactive or inconclusive; note: nearly all actives have a fitted effect of over 60% in size; note: potency is the fitted concentration of half-maximal effect). The conditions noted are these: recombinant CYP2C19, luciferin-H EGE luminescence; series mostly up to 11.4 µM. The essentials:
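5nM enzyme + 10uM Luciferin-H EGE (=KM), 50mM KPO4; cpd pin-transferred, 10 min 37C; NADPH regen, 60 min 37C; stopped w/ luciferin detection reagent, 20 min; luminescence. Normalized to 57uM ketoconazole (AC100).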
On the technique in general: qHTS replaces the single test concentration by a dilution series.

Test [13] addresses Cytochrome P450 3A4 (Homo sapiens) (UniProt P08684). The test is described as follows: qHTS Assay for Activators of Cytochrome P450 3A4 (AID 885; active = well fitted curve in the direction sought with a large enough effect; an effect the other way counts as inactive or inconclusive; note: nearly all actives have a fitted effect of over 65% in size; note: potency is the fitted concentration of half-maximal effect). The conditions noted are these: recombinant CYP3A4, Luciferin-PPXE luminescence, 60 min; series mostly up to 57.1 µM. The essentials:
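Human CYP3A4 (20 nM) with Luciferin-PPXE at 25 uM (its KM) in 200 mM KPO4; 10 min compound preincubation, then NADPH regeneration and 60 min reaction at RT. Luciferin read by luminescence; normalized to 57 uM ketoconazole full inhibition.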

Test [14] addresses Cytochrome P450 2D6 (Homo sapiens) (UniProt P10635). The test is described as follows: qHTS Assay for Inhibitors and Substrates of Cytochrome P450 2D6 (AID 891; active = well fitted curve in the direction sought with a large enough effect; an effect the other way counts as inactive or inconclusive; note: potency is the fitted concentration of half-maximal effect; nearly all actives have a fitted effect of over 60% in size). The note with it: recombinant CYP2D6, luciferin-ME EGE luminescence; series mostly up to 11.4 µM. The essentials:
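Human CYP2D6 (5 nM) with 30 uM Luciferin-ME EGE (at Km) in 100 mM KPO4, compound preincubated 10 min, then NADPH regeneration system for 60 min at room temperature. Luciferin read by luminescence; normalized to 1.43 uM quinidine.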

Values without a mark were called inactive. Records with an inconclusive call do not appear. The source made the active and inactive calls. Unless noted, calls come from the whole dose curve; as a rule, active = well fitted curve in either direction with a large enough effect (not every such curve was filed as active); inconclusive = small, poorly fitted or top-dose-only effect, or another doubt; inactive = flat fitted curve, though single readings scatter. A value given as a limit tells only on which side of the number the result lay.

Chain of Lysosomal acid glucosylceramidase (Homo sapiens) (P04062 whole entry, looked up): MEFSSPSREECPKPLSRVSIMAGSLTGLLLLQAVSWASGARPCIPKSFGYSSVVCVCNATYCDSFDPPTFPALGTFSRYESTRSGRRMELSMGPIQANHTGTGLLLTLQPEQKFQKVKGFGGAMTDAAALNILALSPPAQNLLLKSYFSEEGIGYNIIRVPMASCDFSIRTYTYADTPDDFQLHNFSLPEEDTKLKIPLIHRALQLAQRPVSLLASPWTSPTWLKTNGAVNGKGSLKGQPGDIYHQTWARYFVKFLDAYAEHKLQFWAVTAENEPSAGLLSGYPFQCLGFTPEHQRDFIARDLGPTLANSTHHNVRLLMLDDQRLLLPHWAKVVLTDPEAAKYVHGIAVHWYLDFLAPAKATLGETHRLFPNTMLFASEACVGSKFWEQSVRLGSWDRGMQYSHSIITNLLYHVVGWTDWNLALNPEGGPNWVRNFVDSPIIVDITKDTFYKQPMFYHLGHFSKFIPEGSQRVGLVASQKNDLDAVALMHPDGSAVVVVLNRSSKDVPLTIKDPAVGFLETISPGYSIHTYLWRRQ
Chain of Cytochrome P450 1A2 (Homo sapiens) (P05177 whole entry, looked up): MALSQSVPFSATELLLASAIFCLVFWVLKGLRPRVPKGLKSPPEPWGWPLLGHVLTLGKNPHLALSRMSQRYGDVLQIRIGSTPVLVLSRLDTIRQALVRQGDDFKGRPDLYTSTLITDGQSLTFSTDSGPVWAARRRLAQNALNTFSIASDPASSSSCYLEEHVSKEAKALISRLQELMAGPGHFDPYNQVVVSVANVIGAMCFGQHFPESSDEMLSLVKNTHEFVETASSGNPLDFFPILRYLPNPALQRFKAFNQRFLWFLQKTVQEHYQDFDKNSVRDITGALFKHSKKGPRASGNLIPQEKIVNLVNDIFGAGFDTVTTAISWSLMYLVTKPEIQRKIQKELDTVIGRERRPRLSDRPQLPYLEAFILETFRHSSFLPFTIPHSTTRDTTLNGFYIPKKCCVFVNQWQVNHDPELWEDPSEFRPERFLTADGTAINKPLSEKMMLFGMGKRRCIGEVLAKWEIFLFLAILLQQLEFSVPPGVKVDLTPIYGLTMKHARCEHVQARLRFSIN
Chain of Glucocorticoid receptor (Homo sapiens) (P04150 whole entry, looked up): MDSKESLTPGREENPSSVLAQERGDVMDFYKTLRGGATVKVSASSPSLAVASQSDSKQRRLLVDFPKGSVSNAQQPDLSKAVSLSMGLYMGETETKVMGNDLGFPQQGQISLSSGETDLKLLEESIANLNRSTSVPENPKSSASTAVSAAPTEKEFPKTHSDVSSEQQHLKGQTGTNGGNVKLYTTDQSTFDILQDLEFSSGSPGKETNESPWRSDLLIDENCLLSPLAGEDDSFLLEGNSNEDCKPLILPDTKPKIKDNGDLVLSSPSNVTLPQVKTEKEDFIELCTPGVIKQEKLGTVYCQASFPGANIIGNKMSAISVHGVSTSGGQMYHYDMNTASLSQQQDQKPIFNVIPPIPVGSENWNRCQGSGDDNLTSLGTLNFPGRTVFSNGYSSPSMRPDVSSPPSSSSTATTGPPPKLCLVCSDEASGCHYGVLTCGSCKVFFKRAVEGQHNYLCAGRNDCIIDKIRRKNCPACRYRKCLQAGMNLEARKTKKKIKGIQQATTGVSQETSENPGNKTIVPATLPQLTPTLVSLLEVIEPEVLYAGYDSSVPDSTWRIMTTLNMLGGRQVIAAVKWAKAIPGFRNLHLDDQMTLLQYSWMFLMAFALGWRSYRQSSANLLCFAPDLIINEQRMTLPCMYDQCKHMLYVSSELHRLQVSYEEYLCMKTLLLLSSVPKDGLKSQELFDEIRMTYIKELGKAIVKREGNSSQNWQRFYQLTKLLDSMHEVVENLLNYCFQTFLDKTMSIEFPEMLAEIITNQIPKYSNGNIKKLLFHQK
Chain of 3',5'-cyclic-AMP phosphodiesterase 4B (Homo sapiens) (Q07343 whole entry, looked up): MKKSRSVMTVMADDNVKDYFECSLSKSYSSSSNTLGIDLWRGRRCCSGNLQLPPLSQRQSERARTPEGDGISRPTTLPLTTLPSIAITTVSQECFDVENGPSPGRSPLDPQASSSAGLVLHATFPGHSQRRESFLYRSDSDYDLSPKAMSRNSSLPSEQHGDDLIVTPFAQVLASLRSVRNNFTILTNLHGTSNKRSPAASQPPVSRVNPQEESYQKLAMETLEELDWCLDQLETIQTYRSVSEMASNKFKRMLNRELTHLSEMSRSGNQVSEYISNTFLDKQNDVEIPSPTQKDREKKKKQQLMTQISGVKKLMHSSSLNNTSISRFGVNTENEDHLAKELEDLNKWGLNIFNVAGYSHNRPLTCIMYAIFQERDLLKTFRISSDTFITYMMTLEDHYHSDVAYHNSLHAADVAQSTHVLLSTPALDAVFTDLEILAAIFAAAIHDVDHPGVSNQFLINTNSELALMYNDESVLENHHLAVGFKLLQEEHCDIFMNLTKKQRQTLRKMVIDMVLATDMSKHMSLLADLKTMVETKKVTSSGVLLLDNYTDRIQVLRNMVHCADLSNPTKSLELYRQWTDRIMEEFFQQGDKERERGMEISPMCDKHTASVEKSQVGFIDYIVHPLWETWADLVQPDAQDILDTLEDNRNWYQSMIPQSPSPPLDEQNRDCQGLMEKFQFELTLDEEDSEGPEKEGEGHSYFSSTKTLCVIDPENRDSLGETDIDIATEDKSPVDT
Chain of Cytochrome P450 2C19 (Homo sapiens) (P33261 whole entry, looked up): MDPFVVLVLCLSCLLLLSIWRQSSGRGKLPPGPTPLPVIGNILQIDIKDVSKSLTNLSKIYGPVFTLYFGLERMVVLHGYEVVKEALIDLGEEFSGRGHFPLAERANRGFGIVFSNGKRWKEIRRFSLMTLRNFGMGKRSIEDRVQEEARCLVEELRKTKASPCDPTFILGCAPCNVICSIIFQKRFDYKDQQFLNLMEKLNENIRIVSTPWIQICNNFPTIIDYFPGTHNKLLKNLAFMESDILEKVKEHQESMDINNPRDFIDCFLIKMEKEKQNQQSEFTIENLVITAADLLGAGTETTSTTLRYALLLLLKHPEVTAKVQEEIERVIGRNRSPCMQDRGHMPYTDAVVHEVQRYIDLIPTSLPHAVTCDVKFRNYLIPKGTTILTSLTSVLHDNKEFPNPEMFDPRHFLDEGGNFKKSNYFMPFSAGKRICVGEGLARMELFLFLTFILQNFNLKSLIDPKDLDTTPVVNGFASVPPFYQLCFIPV
Chain of Cytochrome P450 3A4 (Homo sapiens) (P08684 whole entry, looked up): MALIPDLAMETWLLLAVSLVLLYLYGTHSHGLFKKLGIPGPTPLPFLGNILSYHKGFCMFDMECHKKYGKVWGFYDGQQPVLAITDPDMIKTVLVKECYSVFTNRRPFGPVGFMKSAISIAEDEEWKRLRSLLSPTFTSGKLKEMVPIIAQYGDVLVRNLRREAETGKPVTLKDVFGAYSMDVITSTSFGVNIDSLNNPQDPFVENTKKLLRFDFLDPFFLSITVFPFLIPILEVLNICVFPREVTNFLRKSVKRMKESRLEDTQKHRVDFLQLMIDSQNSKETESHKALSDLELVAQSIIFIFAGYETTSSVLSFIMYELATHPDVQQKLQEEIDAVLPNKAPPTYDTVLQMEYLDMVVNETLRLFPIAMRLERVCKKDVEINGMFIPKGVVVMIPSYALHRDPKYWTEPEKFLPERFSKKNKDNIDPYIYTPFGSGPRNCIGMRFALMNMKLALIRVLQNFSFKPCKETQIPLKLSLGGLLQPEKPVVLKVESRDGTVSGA
Chain of Cytochrome P450 2D6 (Homo sapiens) (P10635 whole entry, looked up): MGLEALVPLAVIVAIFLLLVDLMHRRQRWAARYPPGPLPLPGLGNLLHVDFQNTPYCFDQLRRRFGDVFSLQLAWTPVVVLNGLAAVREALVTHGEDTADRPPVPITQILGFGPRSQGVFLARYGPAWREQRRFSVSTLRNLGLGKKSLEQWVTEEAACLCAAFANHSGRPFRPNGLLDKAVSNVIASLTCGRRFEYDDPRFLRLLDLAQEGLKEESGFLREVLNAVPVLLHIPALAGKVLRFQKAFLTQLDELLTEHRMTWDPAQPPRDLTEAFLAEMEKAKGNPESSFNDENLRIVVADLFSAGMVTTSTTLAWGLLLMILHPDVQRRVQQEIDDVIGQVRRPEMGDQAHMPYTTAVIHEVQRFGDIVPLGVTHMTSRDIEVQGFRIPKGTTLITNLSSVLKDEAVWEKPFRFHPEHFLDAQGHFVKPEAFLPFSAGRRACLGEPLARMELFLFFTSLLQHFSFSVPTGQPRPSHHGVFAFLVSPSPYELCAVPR
Chain of Cytochrome P450 2C9 (Homo sapiens) (P11712 whole entry, looked up): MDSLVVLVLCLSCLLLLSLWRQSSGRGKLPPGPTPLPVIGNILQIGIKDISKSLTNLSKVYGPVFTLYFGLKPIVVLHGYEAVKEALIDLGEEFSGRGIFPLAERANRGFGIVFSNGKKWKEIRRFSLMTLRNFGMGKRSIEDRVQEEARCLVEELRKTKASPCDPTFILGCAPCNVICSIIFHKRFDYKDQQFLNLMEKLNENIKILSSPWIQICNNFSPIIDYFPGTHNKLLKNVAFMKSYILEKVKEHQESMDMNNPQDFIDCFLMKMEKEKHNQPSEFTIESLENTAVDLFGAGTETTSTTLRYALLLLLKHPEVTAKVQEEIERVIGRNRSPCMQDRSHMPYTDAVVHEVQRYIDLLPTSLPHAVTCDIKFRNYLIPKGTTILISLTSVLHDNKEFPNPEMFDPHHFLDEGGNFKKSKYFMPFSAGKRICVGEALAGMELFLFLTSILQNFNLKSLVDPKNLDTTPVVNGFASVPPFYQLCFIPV

On to `Cc1ccc(OP(=O)(Oc2ccc(C)cc2)N2C=Cc3ccccc3[C@H]2C#N)cc1`, for which the Potency was > 11.4 µM in [1]; 3.98 µM (active) in [3]; > 46 µM in test [6]; > 9.22 µM in test [7]; 2.51 µM (active) in test [11]; 2.51 µM (active) in test [12]. The activity change, negative = inhibition in test [2] was 0.753%; in [4], -17.9%; in test [8], 7.39% [at 11.4 µM]; in [10] it was 45.9% [at 11.4 µM]. Also, in test [5], the activity, negative = inhibition is -13.5%. In [9], the molecule was called inactive.

Turning to `CC(=O)O[C@H]1CC[C@@]2(C)[C@@H](CC[C@H]3[C@H]2CC(=O)[C@]2(C)[C@@H]3C[C@@H](N3CC3)[C@H]2C(C)=O)C1`, the Potency in test [1] was > 11.4 µM; in [3] it was 0.0398 µM (active); in test [6] it was > 46 µM; in test [7] it was > 9.22 µM; in [13] it was 3.98 µM (active). Further, the activity change, negative = inhibition in test [2] is 4.13%; in [4], 13.1%; in test [8], -0.773% [at 11.4 µM]; in test [11], 71.6% [at 11.4 µM]. Also, the activity, negative = inhibition in test [5] is 5.02%. Besides, in test [9], the molecule was called inactive. For the same molecule, the Potency result in test [12] was “inactive”.

For the molecule `NS(=O)(=O)c1ccc(-c2ccc([As](=O)(O)O)cc2)cc1`, the Potency is > 11.4 µM in test [1], > 46 µM in [6] and > 9.22 µM in [7]. Further, the activity change, negative = inhibition in test [2] is 0.512%; in test [4], 17.3%; in test [8], 2.57% [at 11.4 µM]. Also, the Potency entry in [3] was “inactive”. In addition, the activity, negative = inhibition in test [5] is 6.23%. Further, the result in test [9] was inactive.

With `Oc1ccc(CCNCc2cc3c(cc2Br)OCO3)cc1`, the Potency was > 11.4 µM in test [1]; 1 µM (active) in test [3]; > 46 µM in test [6]; > 9.22 µM in [7]; 0.316 µM (active) in [14]; 5.01 µM (active) in [12]. Further, the activity change, negative = inhibition in [2] is -4.32%; in [4], -17%; in test [8], 0.159% [at 11.4 µM]. For the same molecule, in [5], the activity, negative = inhibition was 9.31%. In test [9], the result was inactive. Moreover, in test [13], the activity change, positive = activation is -36.4% [at 11.4 µM].

Take `CN[C@H](Cc1ccccc1)c1cccc(OC)c1O`: the Potency is > 11.4 µM in test [1]; > 46 µM in test [6]; > 9.22 µM in test [7]; 0.0398 µM (active) in test [14]; 2 µM (active) in [12]. Further, the activity change, negative = inhibition in test [2] was 4.57%; in test [4], 10.1%; in test [8], 1.41% [at 11.4 µM]. In test [3], the Potency result was “inactive”. Besides, the activity, negative = inhibition in test [5] was -6.4%. For the same molecule, the molecule was classed as inactive in test [9].

Turning to `O=C(O)Cc1ccc([N+](=O)[O-])cc1[N+](=O)[O-]`, the Potency is > 11.4 µM in [1], 3.98 µM (active) in test [3], > 46 µM in [6] and > 9.22 µM in test [7]. The activity change, negative = inhibition was -0.903% in test [2], -1.68% in test [4] and 4.4% [at 11.4 µM] in test [8]. Moreover, in test [5], the activity, negative = inhibition was 5.17%. Further, the outcome in test [9] was inactive.

As to `c1ccc(CCN2CCCCCC2)nc1`, the Potency in test [1] is > 11.4 µM; in [6], > 46 µM; in test [7], > 9.22 µM. In addition, the activity change, negative = inhibition in test [2] was -1.84%; in test [4], -10.4%; in [8], 4.35% [at 11.4 µM]. Also, the Potency entry in [3] was “inactive”. The activity, negative = inhibition in test [5] was 3.27%. In addition, in test [9], the molecule was called inactive.

`CC(C)CCC1(CCN)C(=O)NC(=O)NC1=O`: the Potency in test [1] was > 11.4 µM; in test [6], > 46 µM; in test [7], > 9.22 µM. For the same molecule, the activity change, negative = inhibition in [2] was 5.02%; in test [4], 4.97%; in test [8] it was -0.876% [at 11.4 µM]. In test [3], the Potency result is “inactive”. In test [5], the activity, negative = inhibition was 1.34%. In test [9], the molecule was called inactive.

`Cc1cc[c]([Sb]2[O][C@H]([C@H](O)[C@H](O)C(=O)O)[C@@H](CO)[O]2)cc1`: the Potency was > 11.4 µM in test [1], > 46 µM in [6] and > 9.22 µM in test [7]. Besides, the activity change, negative = inhibition is 0.9% in test [2], -5.69% in [4] and 0.865% [at 11.4 µM] in test [8]. The Potency result in test [3] is “inactive”. In addition, the activity, negative = inhibition in test [5] is 4.3%. Besides, the molecule was called inactive in test [9].

On to `NCCc1ccc(S(=O)(=O)O)cc1[N+](=O)[O-]`, for which the figures for the Potency in test [1], in [6] and in test [7] were > 11.4 µM, > 46 µM and > 9.22 µM, respectively. For the same molecule, the activity change, negative = inhibition in test [2] was -10.6%; in [4], -27.3%; in test [8], 10.9% [at 11.4 µM]. Moreover, the Potency entry in [3] is “inactive”. The activity, negative = inhibition in test [5] was 1.75%. For the same molecule, the outcome in [9] was inactive.

For `NCCCN1CCN(c2ccccc2)CC1`, the Potency was > 11.4 µM in [1], > 46 µM in [6] and > 9.22 µM in test [7]. For the same molecule, the activity change, negative = inhibition in [2] was 2.17%; in [4], -2.83%; in [8] it was -2.39% [at 11.4 µM]. The Potency entry in test [3] was “inactive”. Besides, in test [5], the activity, negative = inhibition is 5.73%. In addition, in test [9], the result was inactive.

Regarding `O=C1N[C@@]2(CN3CCC2CC3)C(=O)N1CN(Cc1ccccc1)c1ccccc1`, the Potency in test [1] is > 11.4 µM; in test [3] it was 0.398 µM (active); in test [6] it was > 46 µM; in test [7] it was > 9.22 µM. The activity change, negative = inhibition in test [2] is -6.81%; in test [4], 6.45%; in test [8] it was 4.81% [at 11.4 µM]. The activity, negative = inhibition in [5] is -6.68%. Moreover, the outcome in test [9] was inactive.

For the origin of these results see PubChem BioAssay (NCATS).
